# Experimental data: PMC4552634, “A New Set of Chemical Starting Points with Plasmodium falciparum Transmission-Blocking Potential for Antimalarial Drug Discovery” (PLoS ONE, 2015)
# Where two headings read alike, the source gives them in different places. The campaign covered roughly 13,000 compounds. About 3,200 (25%) showed an effect of 50% or more. Some of the results follow.
# Test system: P. falciparum stage V gametocytes
# Design: BacTiter-Glo ATP luminescence viability of purified stage V gametocytes in 384-well plates, per cent inhibition versus DMSO
# Details: 48 h, 5 µM, inhibitor
SMILES,% Inhibition,% Inhibition (% Inhibition)
COc1ccc(CCNc2nc(NCc3ccccc3)c3cc(OC)c(OC)cc3n2)cc1OC [TCMDC-132017],95.97%,
Cc1[nH]c(C)c(-c2ccc(Cl)cc2Cl)c(=O)c1Br [TCMDC-137428],6.285%,
Cc1ccc(NC(=O)c2ccc(CN3CCCN(CCC(C)C)CC3)cc2)cc1C [TCMDC-136443],-19.3%,
O=C(/C=C/c1ccc(Cl)c(Cl)c1)NCCCCCN1CCC(CCNC(=O)/C=C/c2ccccc2F)CC1 [TCMDC-140006],-17.66%,
CCn1c(=O)c(C(=O)Nc2cc(Cl)c(OC)cc2OC)nc2ccccc21 [TCMDC-125064],-72.41%,
CCNc1cc(C(=O)N[C@@H](Cc2ccccc2)[C@H](O)CNC2CCCCC2)cc(N2CCCCS2(=O)=O)c1 [TCMDC-134676],26.1%,
Cc1cc(C)c2c(c1)C(=NO)CCN2 [TCMDC-140382],-79.12%,
CC(C)Cn1ncc2c3c(N)nc(N)nc3ccc21 [TCMDC-137970],3.163%,
O=C(Nc1cccc(-c2csc(-c3ccccc3)n2)c1)c1cccs1 [TCMDC-123904],22.98%,
N=C(N)NN=CC(=O)Nc1ccc(C(F)(F)F)cc1 [TCMDC-137560],10.99%,
c1ccc(CNc2nc(NCCc3cnc[nH]3)nc(N3CCCC4CCCCC43)n2)cc1 (stereo not drawn) [TCMDC-139742],0.6761%,
O=C(O)c1ccc(-c2cnc3ccc(NC4CCC(O)CC4)nn23)cc1 (stereo not drawn) [TCMDC-136692],8.489%,
COc1ccc(S(=O)(=O)NCCCC2CCN(CCCCCNC(=O)C=Cc3ccc(Cl)c(Cl)c3)CC2)cc1 [TCMDC-139587],105.9%,
COc1ccc(C(=O)N[C@@H](CC(C)C)C(=O)NC2CC[C@@H](C)N(C(=O)Nc3ccc(Cl)cc3)CC2=O)cc1OCCN1CCOCC1 (stereo partly drawn) [TCMDC-134276],-74.97%,
CC(O)CNc1nc2ccccc2n1CC(=O)Nc1cccc(C(=O)Nc2cccc(C(F)(F)F)c2)c1 (stereo not drawn) [TCMDC-124335],86.13%,
CCCCCCCC1CC(CC(=O)Nc2ccnc3ccc(OC)cc23)CN1C(=O)OC(C)(C)C (stereo not drawn) [TCMDC-139304],29.24%,
CN1CCC(N2CCN(CCOc3cc(NC(=O)/C=C/c4ccccc4Cl)ccc3Br)CC2)CC1 [TCMDC-140962],101%,
CC(C)Cc1nc(N2CCOCC2)c2nnn(Cc3ccccc3)c2n1 [TCMDC-124394],7.117%,
Cc1cc(N(C)CCN(C)C)nc(Nc2ccc(Cl)cc2)n1 [TCMDC-137008],22.54%,
Cc1cccc2nc(-c3cccc(-c4ccc(C(=O)NCc5nccn5C)cc4)c3)[nH]c12 [TCMDC-132356],7.308%,
COC(=O)c1ccc2c(c1)nc(Nc1cccc(F)c1)n2CC(O)c1ccccn1 (stereo not drawn) [TCMDC-138586],-5.24%,
O=C(Nc1nc2cc(S(=O)(=O)NCCCN3CCOCC3)ccc2n1CCCn1ccnc1)c1ccc(Cl)cc1 [TCMDC-141624],31.25%,
COCn1ncc2cc(-c3cccc(NC(=O)c4csc(NC(C)=O)n4)c3)ccc21 [TCMDC-133146],24.99%,

SMILES,% Inhibition,% Inhibition (% Inhibition)
O=S(=O)(NCCN1CCCC1)c1cccc(-c2ccc(CNC3Cc4ccccc4C3)cc2)c1 [TCMDC-132241],96.68%,
O=C(NCc1cc2c(cc1Cl)OCO2)c1ccc(CNC2CCN(Cc3ccccc3)CC2)cc1 [TCMDC-140786],7.44%,
Fc1cc(Cl)ccc1Nc1ccnc2cc(-c3ccc(CN4CCOCC4)o3)ccc12 [TCMDC-138393],99.43%,
CCOC(=O)c1ccc(NC(=O)Nc2ccc(Cn3ncc(N4CCCNCC4)c(Cl)c3=O)cc2)cc1 [TCMDC-133330],-19%,
Cn1nccc1C(=O)NCCNCc1ccc(-c2ccc(-c3nc4cc(C(F)(F)F)ccc4[nH]3)cc2)cc1.O=C(O)C(F)(F)F [TCMDC-133013],-32.96%,
COc1ccc(-c2cc3ncn(CC(=O)N4CCN(c5cccc(OC)c5)CC4)c(=O)c3s2)cc1 [TCMDC-125255],66.27%,
CC(C)(C)NC(=O)c1ccc(Oc2ccc(OC(F)(F)F)cc2)c(NC(=O)C(C)(C)C)c1 [TCMDC-137270],-22.87%,
COc1ccc(CNCc2cccc(-c3ccc(-c4nc5ccccc5[nH]4)s3)c2)cc1.O=C(O)C(F)(F)F [TCMDC-132733],7.28%,
CCc1cn2c3c(cc(C(=O)N[C@@H](Cc4cc(F)cc(F)c4)[C@H](O)CNC4CCCCC4)cc13)N(C)S(=O)(=O)CC2 [TCMDC-135672],90.03%,
CC(C)CNCc1cccc(-c2ccc(CN(C(=O)Nc3ccccc3)C3CCN(Cc4ccccc4)CC3)cc2)c1 [TCMDC-140597],96.79%,
COc1ccc2nc(C)cc(NCc3cccc4ccccc34)c2c1.Cl [TCMDC-138974],-17.8%,
COc1cccc(C2CCCN(CCCCNC(=O)c3ccc(NC(=O)c4ccc(Cl)cc4)cc3)C2)c1 (stereo not drawn) [TCMDC-138283],16.5%,
CN(C)c1cc(N/N=C/c2cc(Cl)ccc2O)nc(N(C)C)n1 [TCMDC-125812],-69.18%,
COc1ccc2nccc([C@@H](O)CN3CCC(NC(=O)/C=C/c4cc(F)cc(NC(C)=O)c4)CC3)c2c1 [TCMDC-141030],-4.964%,
O=C(Nc1ccc(-c2cccc(-c3nc4ccc(C(F)(F)F)cc4[nH]3)c2)cc1)c1ccncc1 [TCMDC-136964],-22.85%,
O=C(Nc1ccc(Cl)cc1)Nc1ccc(-c2ccc(-c3nc4ccccc4[nH]3)cc2)cc1 [TCMDC-133181],-19.19%,
COc1ccc(NC(=O)Nc2ccc(-c3ccncc3)c(Cl)c2)cc1N1CCN(C)CC1 [TCMDC-139134],-28.75%,
CN(Cc1cnc2nc(N)nc(N)c2n1)c1ccc(C(=O)N[C@H](CCC(=O)OC(C)(C)C)C(=O)N[C@@H](CCC(=O)OC(C)(C)C)C(=O)OC(C)(C)C)cc1 [TCMDC-137262],-6.983%,
NC1=NC(c2ccccc2)(c2cccc(O)c2)C(=O)N1CCCc1ccccc1 (stereo not drawn) [TCMDC-132351],,-3.76%
Fc1cccc(Nc2nc(NCc3ccc(OCc4ccccc4)cc3)nc(Nc3cccc(F)c3)n2)c1 [TCMDC-135137],60.27%,
CC(=O)N(C)c1ccc(C(=O)Nc2cccc(-c3cccc(-c4nc5ccc(C(F)(F)F)cc5[nH]4)c3)c2)cc1 [TCMDC-136849],-19.52%,
Cc1ccc(C2=NNC3(S2)C(=O)Nc2ccc(C)cc23)cc1 (stereo not drawn) [TCMDC-123866],44.96%,
COc1ccc(N2CCN(C(CNC(=O)C3CCCCC3)c3ccc4c(c3)OCO4)CC2)cc1 (stereo not drawn) [TCMDC-124312],30.25%,

SMILES,% Inhibition,% Inhibition (% Inhibition)
O=C(NCc1cccc(Cl)c1)c1ccc(CNC2CCN(Cc3ccccc3)CC2)cc1 [TCMDC-140785],24.82%,
Fc1ccc2[nH]c(-c3cccc(-c4cccc(CNCC5CCCO5)c4)c3)nc2c1.O=C(O)C(F)(F)F (stereo not drawn) [TCMDC-133091],-32.27%,
O=C1OC2(CCN(Cc3cccc(-c4ncc[nH]4)c3)CC2)CN1CCNCc1ccccc1 [TCMDC-136733],-38.21%,
N#Cc1ccc(N2CCN(Cc3ccc(-c4ccc(-c5nc6cc(C(F)(F)F)ccc6[nH]5)cc4)cc3)CC2)nc1.O=C(O)C(F)(F)F [TCMDC-133113],-14.21%,
O=C(Nc1ccc(-c2nc3ccccc3[nH]2)cc1)c1cccc(S(=O)(=O)N2CCOCC2)c1 [TCMDC-125263],-3.664%,
Cc1cnc(C(=O)Nc2cccc(-c3ccc(-c4nc5cc(C(F)(F)F)ccc5[nH]4)s3)c2)cn1 [TCMDC-137028],12.51%,
COc1ccc(Nc2nc(C)cc(NC3CCCC3)n2)cc1 [TCMDC-133465],24.25%,
CCCCOc1cc(CNCCCCCCNCc2cc(OCCCC)cc3ccccc23)c2ccccc2c1 [TCMDC-137824],36.59%,
CC(=O)c1ccc(N2CCN(CCC3(c4ccc(Cl)c(Cl)c4)COCN(C(=O)c4ccccc4)C3)CC2)cc1 (stereo not drawn) [TCMDC-141761],30.09%,
O=C(CNC1CCCCC1)c1ccc(O)c(O)c1 [TCMDC-123961],59.16%,
Cc1ccc(CCC(C)NCC(O)c2cccc(Cl)c2)cc1 (stereo not drawn) [TCMDC-131436],13.72%,
CCOc1cc(C(=O)N[C@@H](Cc2ccccc2)[C@H](O)CNCc2cc(OC)cc(OC)c2)cc(N2CCCCS2(=O)=O)c1 [TCMDC-134524],22.64%,
CCOc1cc(-c2nnc3[nH]c(=O)n(C)c(=O)c3n2)ccc1OC(C)C [TCMDC-124558],-22.82%,
Cc1ccc2nc3ccccc3c(NCCN3CCN(C)CC3)c2c1 [TCMDC-138018],95.43%,
N=C1NC(=N)N(OCCCCCCON2C(=N)NC(=N)NC2C=Cc2ccccc2)C(C=Cc2ccccc2)N1 (stereo not drawn) [TCMDC-131602],-13.97%,
COc1cc(NC(=O)c2nn(CCCN3CCC(N4CCCC4)CC3)cc2-c2ccc(Cl)c(Cl)c2)cc(OC)c1OC [TCMDC-141725],29.9%,
CN1CCN(c2cc(NC(=O)c3ccc(-c4ccc(Cl)cc4)cc3)ccc2Cl)CC1 [TCMDC-138671],-15.54%,
CN1CCC(N(Cc2ccc(-c3ccc(C(F)(F)F)cc3)cc2)C(=O)Cn2c(SCc3cccc(F)c3F)cc(=O)c3c2CCC3)CC1 [TCMDC-141319],92.96%,
Cc1cnc(N2CCN(CCCN3CCCC3)CC2)nc1Oc1ccc(-n2ccnc2)cc1 [TCMDC-132207],28.92%,
O=C(NCc1cccc(C(F)(F)F)c1)[C@@H]1CCCN1C(=O)c1ccc(O)c(-c2ccc(Cl)c(Cl)c2)c1 [TCMDC-140832],33.81%,
CCOC(=O)c1cc(C(=O)OC)c2ccccn12 [TCMDC-124299],4.818%,
CCN(C)c1cc(C(=O)N[C@@H](Cc2ccccc2)[C@H](O)CNC(C)(C)c2cccc(OC)c2)cc(N2CCCC2=O)c1 [TCMDC-134529],28.65%,
N#CCCN1CCN(Cc2cccc(-c3ccc(-c4nc5ccc(F)cc5[nH]4)cc3)c2)CC1 [TCMDC-133860],-16.76%,
